Screening data deposited in PubChem BioAssay by several laboratories.
NRP1-CendR mod: modulators of CendR peptide binding to NRP-1, primary screen, biochemical, fluorescence polarization, uHTS; AID 602438, 2012; hit rate 0.85% among 360,000; inhibition, % at 25 µM; Neuropilin-1 (Homo sapiens), O14786; FAM-RPARPAR peptide binding to NRP-1;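 active means inhibition or corrected inhibition above about 18%, plus a signal ratio from 0.5 to 1.5, limit read from the data, passing the limit was not always enough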
Target sequence (O14786 whole entry, looked up): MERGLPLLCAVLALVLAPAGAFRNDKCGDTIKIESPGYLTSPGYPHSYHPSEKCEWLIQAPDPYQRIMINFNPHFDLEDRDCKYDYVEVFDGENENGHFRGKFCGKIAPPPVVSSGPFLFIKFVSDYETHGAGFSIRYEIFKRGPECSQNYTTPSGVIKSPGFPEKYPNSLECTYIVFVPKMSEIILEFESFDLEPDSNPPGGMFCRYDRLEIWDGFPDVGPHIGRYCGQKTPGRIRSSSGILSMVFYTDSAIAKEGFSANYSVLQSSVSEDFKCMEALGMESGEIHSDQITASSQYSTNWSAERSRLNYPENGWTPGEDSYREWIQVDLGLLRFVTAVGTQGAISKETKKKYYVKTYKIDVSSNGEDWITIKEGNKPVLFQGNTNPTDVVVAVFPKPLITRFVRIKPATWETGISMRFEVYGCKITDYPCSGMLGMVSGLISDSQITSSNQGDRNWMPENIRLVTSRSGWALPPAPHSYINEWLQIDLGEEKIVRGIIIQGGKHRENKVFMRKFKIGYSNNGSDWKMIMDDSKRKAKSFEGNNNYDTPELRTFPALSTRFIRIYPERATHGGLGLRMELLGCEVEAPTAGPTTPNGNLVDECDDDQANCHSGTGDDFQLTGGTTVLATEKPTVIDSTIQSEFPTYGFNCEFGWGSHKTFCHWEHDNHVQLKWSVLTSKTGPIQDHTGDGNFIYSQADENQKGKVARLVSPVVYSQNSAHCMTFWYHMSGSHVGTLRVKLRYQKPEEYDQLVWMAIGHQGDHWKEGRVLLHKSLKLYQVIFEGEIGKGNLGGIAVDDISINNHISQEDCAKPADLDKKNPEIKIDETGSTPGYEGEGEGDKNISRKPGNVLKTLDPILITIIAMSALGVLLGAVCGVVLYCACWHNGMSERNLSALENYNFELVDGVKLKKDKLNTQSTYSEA
hiPSC survival: enhancers of single-cell hiPSC survival, primary screen, ATPlite luminescence. hit rate 0.044% among 360,000. 100% = ROCK inhibitor wells, 0% = DMSO. survival enhancement, % at 20 µM; in the data active means survival enhancement above about 18%;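 further: cells exposed to compounds for 16 hours before the ATP read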
ARNT TACC3 PPI: disruptors of ARNT/TACC3 protein interaction, primary screen, biochemical, AlphaScreen, single concentration; inhibition, % at 9.99 µM; Transforming acidic coiled-coil-containing protein 3 (Homo sapiens), Q9Y6A5; hit rate 0.66% among 390,000; AlphaScreen His-ARNT PAS-B/GST-TACC3 binding, luminescence; TACC3 fragment carries E629A point mutation;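 active means mean inhibition of replicates at least 50% and at least half of replicates each reaching 50%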
INS-1E GSIS act: GLuc luminescence reporter in INS-1E cells, primary screen for activators of glucose-dependent secretion of insulin; activation, % at 16.6 µM; AID 743287, 2014; hit rate 0.61% among 370,000; INS-1E GLuc reporter insulin secretion, 2-3 h;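 active means lowest replicate activation of at least 40%, so every replicate reaches that level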
ABCB6 inh 2: ABCB6 transporter inhibitors, primary screen, K562-ABCB6 cells, flow cytometry, MLPCN library | ATP-binding cassette sub-family B member 6 (Homo sapiens), Q9NP58 | K562-ABCB6 porphyrin accumulation, 1 h; active compounds read low | fluorescence ratio to DMSO, % at 10 µM | hit rate 0.19% among 360,000;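 active means fluorescence ratio to DMSO below 75%, the collection mean minus 3 SD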;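 further: signal is porphyrin accumulated inside mitochondria; lower ratio means ABCB6 inhibition with less porphyrin fluorescence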
ABCB6 blocker 1: ABCB6 transporter inhibitors, confirmation, K562-ABCB6 cells, flow cytometry, cherry pick 1 | shares compounds with ABCB6 inh 2 | K562-ABCB6 porphyrin accumulation, 1 h; active compounds read low | ratio response (% of DMSO), % at 10 µM | 700 tested, under 10 active | AID 602430, 2012;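 active means repeat-averaged ratio response below 75% of DMSO, the collection mean minus 3 SD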;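 further: median porphyrin fluorescence at 575 nm with 488 nm excitation from mitochondria; lower ratio means less porphyrin signal so ABCB6 inhibition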
Hits are given with their value; i = inactive; nt = not tested or not shown. This is a sample that favours compounds with a hit; in the whole collection about 1.8% have one here.

SMILES | NRP1-CendR mod | hiPSC survival | ARNT TACC3 PPI | INS-1E GSIS act | ABCB6 inh 2 | ABCB6 blocker 1
COc1cccc(C(=O)OC2CCCN(C)C2)c1 (stereo not given) | i | i | i | i | i | nt
O=C(Cn1cnc2c(OCc3ccccc3)ncnc21)NCc1ccccc1 | i | i | i | i | i | nt
COc1ccc(OC)c(Nc2ncnc3c2cnn3-c2ccccc2)c1 | i | i | i | nt | 71 | i
CCCCCN(C(=O)CCC(=O)OCC(=O)c1ccc(CCC)cc1)c1c(N)n(CCCC)c(=O)[nH]c1=O | i | i | nt | i | 73 | i
Cc1ccc(C(=O)O/N=C/c2c(Cl)n(C)c3ccccc23)cc1 | i | i | i | nt | i | nt
Cc1nnc(NC(=O)c2ccc(S(=O)(=O)N3CCCCCC3)cc2)o1 | i | i | i | nt | i | nt
O=C(CCCN1CCOCC1)c1ccc2c(c1)OCCO2 | i | i | i | nt | i | nt
C=CCn1c(=NC(=O)c2sc3ccccc3c2Cl)sc2cc(S(N)(=O)=O)ccc21 | i | i | i | nt | i | nt
C[C@H]1CN([C@@H](C)CO)C(=O)c2cc(N(C)C)ccc2O[C@H]1CN(C)S(C)(=O)=O | nt | nt | i | i | nt | nt
Cc1ncc([N+](=O)[O-])n1CC(=O)Nc1cc(Cl)ccc1Cl | i | i | i | i | 10 | i
O=C(COc1c(Br)cc(Br)c2cccnc12)N1CCCCC1 | i | i | i | i | i | nt
COc1cc2c3nnc(-c4ccc(F)cc4)c-3cn(Cc3ccccc3F)c2cc1OC | i | i | nt | i | i | nt
CC(C)(C)c1ccc(S(=O)(=O)NC(=O)C2(C)CCN2C(=O)Cc2ccc(-c3ccccc3)cc2)cc1 (stereo not given) | i | i | nt | i | i | i
CCCN1[C@@H]2c3ccc(C4=CCCCC4)c(=O)n3C[C@@H]2[C@@H](CO)[C@@H]1C(=O)OC | nt | nt | i | i | nt | nt
CN(C(=O)C1CCCC1)C1CCS(=O)(=O)C1 (stereo not given) | i | i | i | i | 71 | i
Cc1cccc(/C=C2\Sc3ccc(C(=O)N4CCC(C)CC4)cc3N(C)C2=O)c1 | i | i | i | i | 13 | i
CCN(CC)C1=CC(=[N+]2CCCC2)CC(C)(C)C1 | i | i | i | i | 67 | i
COC(=O)C1C(=O)C2=C(CC1C)NC(C)=C(C(=O)OC(C)C)C2c1ccc(OC)c(O)c1 (stereo not given) | i | i | i | nt | 73 | i
CSc1nnc(-c2ccccc2)c(-c2ccccc2)n1 | i | i | i | i | i | nt
O=C(Cn1cc(C(=O)c2cccs2)c2ccccc21)NC1CCCCC1 | i | i | i | nt | 60 | i
Cc1ccc(-c2noc(CCC(=O)NCC3CCCO3)n2)cc1 (stereo not given) | i | i | i | nt | i | nt
CC1(C(=O)NS(=O)(=O)c2ccc(Cl)cc2)CCN1C(=O)Cc1ccc(-c2ccccc2)cc1 (stereo not given) | i | i | nt | nt | i | nt
COc1ccc(CN(CCN2CCOCC2)C(=O)c2c(F)cccc2F)cc1OC | i | i | i | i | i | nt
CCCN(CCC)CCCNC(=O)c1cc2cc3ccc(Cl)cc3nc2o1 | i | i | i | i | 73 | i
CCC(=O)Nc1ccc2c(c1)nc1n2CCSC1 | i | i | nt | nt | 70 | i
SMILES | NRP1-CendR mod | hiPSC survival | ARNT TACC3 PPI | INS-1E GSIS act | ABCB6 inh 2 | ABCB6 blocker 1
Cn1cnnc1SCC(=O)NC1CCCCC1 | i | i | i | i | i | nt
CCCCN(C(=O)CCC(=O)OCC(=O)NCc1ccccc1)c1c(N)n(CCC)c(=O)[nH]c1=O | i | i | i | i | i | i
COc1ccc(CN(CCCN2CCOCC2)C(=O)Nc2ccccc2)cc1OC | i | i | i | nt | 68 | i
CC(C)(C)c1ccc(-c2noc(CCC(=O)NCC3CCCO3)n2)cc1 (stereo not given) | i | i | nt | i | 62 | i
CN(C)c1ccc2c(c1)[C@@H]1C[C@@H](CC(=O)N3CCCCC3)O[C@H](CO)[C@@H]1O2 | nt | nt | nt | i | nt | nt
CCCCCN(C(=O)CCC(=O)OC(C)C(=O)c1ccc(CC)cc1)c1c(N)n(CCCC)c(=O)[nH]c1=O (stereo not given) | i | i | nt | i | i | i
COc1ccc(NC(=O)N(C)C[C@H]2OCCCC[C@H](C)Oc3ccc(NC(=O)c4ccccc4)cc3C(=O)N([C@H](C)CO)C[C@@H]2C)cc1 | nt | nt | i | i | nt | nt
NS(=O)(=O)c1ccc(NC(=O)CN2CCc3ccccc3C2)cc1 | i | i | i | i | 73 | i
COc1ccc(N2CCN(c3ncccc3C#N)CC2)cc1 | i | i | i | i | 74 | i
CCCCc1cc(=O)oc2c3c(cc(OCC(=O)N4CCC[C@H]4C(=O)O)c12)OC(C)(C)CC3 | i | i | nt | nt | i | nt
COc1ccc(OC)c(C(C)NC(=O)Nc2ccccc2)c1 (stereo not given) | i | i | i | i | 72 | i
Cc1cc(C(=O)COc2ccc(Br)cc2F)c(C)n1CC1CCCO1 (stereo not given) | i | i | nt | i | 71 | i
Cc1ccc(S(=O)(=O)N(C)CC(=O)NCCCn2ccnc2)cc1 | i | i | i | i | 61 | i
CO[C@@H]1CN(C)C(=O)c2cc(NC(=O)Nc3c(C)noc3C)ccc2OC[C@@H](C)N(CC2CC2)C[C@H]1C | nt | nt | i | nt | nt | nt
CC1(C(=O)NS(=O)(=O)c2ccc(C#N)cc2)CCN1C(=O)Cc1cccc2ccccc12 (stereo not given) | i | i | nt | i | 65 | i
CN(C)C1=NC[C@H](Cc2ccccc2)N1CC1CCCC1 | i | i | i | i | 72 | i
COCC(=O)Nc1ccc2c(c1)C(=O)N(C)C[C@H](OC)[C@H](C)CN(C(=O)NC(C)C)[C@H](C)CO2 | nt | nt | i | i | nt | nt
CCCNC(=O)N(C)C[C@@H]1Oc2ncc(-c3ccncc3)cc2C(=O)N([C@H](C)CO)C[C@H]1C | nt | nt | i | i | nt | nt
C[C@H]1CN([C@@H](C)CO)C(=O)Cc2cc(NC(=O)Cc3cn(C)c4ccccc34)ccc2O[C@H]1CN(C)S(C)(=O)=O | nt | nt | i | i | nt | nt
O=S(=O)(NCC1CCCO1)c1ccc(Cl)cc1 (stereo not given) | i | i | i | i | i | nt
C#CC(C)(O)C1CC(CC(=O)O)C1(C)C (stereo not given) | i | i | i | i | i | nt
